We go through 14 molecules from PubChem BioAssay (NCATS).

Experiment [1] relates to CRL-7250. Put plainly: qHTS assay to identify novel small-molecules to repurpose for Merkel cell carcinoma treatment (AID 1296009). As to conditions: MCC and control cell lines, CellTiter-Glo viability, 72 h; series mostly up to 44.8 µM. The method, boiled down:
(§1)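 Dose-response viability screen; 72 hr exposure at 37 degree celsius; CellTiter-Glo added, 10 min room temperature, luminescence read; RLUs scaled between no-cell and DMSO wells.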
A general note: Quantitative high-throughput screening tests each substance at several concentrations.

In a further experiment the test system is N140. Put plainly: qHTS profiling for inhibitors of Plasmodium falciparum proliferation (AID 504749). Note: potency is the fitted concentration of half-maximal effect. The conditions noted are these: P. falciparum in erythrocytes, SYBR Green DNA, 72 h; series mostly up to 28.7 µM. Summed up:
(§2)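 Each compound contacts P. falciparum-infected red blood cells for 72 h at 37 C; lysis buffer (Tris, EDTA, saponin, Triton X, SYBR Green I) is added and fluorescence measured next morning; values normalized to controls.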

For a further experiment, the system named is P93_24. Described as above. The conditions noted are these: P. falciparum in erythrocytes, SYBR Green DNA, 72 h; series mostly up to 28.7 µM. Summed up:
as §2

A further experiment relates to P94_40. Described as above. As to conditions: P. falciparum in erythrocytes, SYBR Green DNA, 72 h; series mostly up to 28.7 µM. The method, boiled down: as §2
The test system of the next experiment is PC15. The description is as above. The conditions noted are these: P. falciparum in erythrocytes, SYBR Green DNA, 72 h; series mostly up to 28.7 µM. The method, boiled down:
as §2

The subject of another experiment is PC26. The experiment is described as above. As to conditions: P. falciparum in erythrocytes, SYBR Green DNA, 72 h; series mostly up to 28.7 µM. The method, boiled down:
as §2

The test system of the next experiment is PC49. The description is as above. As to conditions: P. falciparum in erythrocytes, SYBR Green DNA, 72 h; series mostly up to 28.7 µM. Summed up:
as §2

The subject of the next experiment is SC27B. Described as above. As to conditions: P. falciparum in erythrocytes, SYBR Green DNA, 72 h; series mostly up to 28.7 µM. Summed up:
as §2

A further experiment relates to TAB109. Described as above. The conditions noted are these: P. falciparum in erythrocytes, SYBR Green DNA, 72 h; series mostly up to 28.7 µM. The method, boiled down: as §2
In a further experiment the test system is TAB113. The description is as above. The conditions noted are these: P. falciparum in erythrocytes, SYBR Green DNA, 72 h; series mostly up to 28.7 µM. The method, boiled down: as §2
A further experiment relates to TAB165. The experiment is described as above. The conditions noted are these: P. falciparum in erythrocytes, SYBR Green DNA, 72 h; series mostly up to 28.7 µM. Summed up: as §2
The test system of a further experiment is HEK293. Put plainly: Cytotoxic Profiling of Annotated Libraries Using Quantitative High-Throughput Screening (AID 1296008). For max response: % is set by controls: 0 for no effect and ±100 for the full control effect. Note: potency is the fitted concentration of half-maximal effect. The conditions noted are these: Five cell lines viability, CellTiter-Glo ATP luminescence, 48-72 h; max response: hits give low values. The method, boiled down: (§3)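 Cells exposed to compounds for 48 or 72 hr at 37 degrees Celsius. Viability read as ATP-coupled luminescence with CellTiter-Glo after 10 min at room temperature.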
In general terms: ATP-based viability assays read luminescence as a measure of living cells.

The test system of experiment [2] is HaCat. Described as above. The conditions noted are these: Five cell lines viability, CellTiter-Glo ATP luminescence, 48-72 h; max response: hits give low values. The method, boiled down: as §3
For a further experiment, the system named is KB-3-1. Described as above. The conditions noted are these: Five cell lines viability, CellTiter-Glo ATP luminescence, 48-72 h; max response: hits give low values. Summed up: as §3
Another experiment relates to NIH3T3. The experiment is described as above. The conditions noted are these: Five cell lines viability, CellTiter-Glo ATP luminescence, 48-72 h; max response: hits give low values. The method, boiled down: as §3
For experiment [3], the system named is HACAT. The experiment can be described thus: qHTS assay to identify novel small-molecules to repurpose for Merkel cell carcinoma treatment (AID 1296009). The conditions noted are these: MCC and control cell lines, CellTiter-Glo viability, 72 h; at 44.8 µM (top of the series) unless noted. The method, boiled down:
as §1

Experiment [4] relates to CRL-7250. The experiment can be described thus: Cytotoxic Profiling of Annotated Libraries Using Quantitative High-Throughput Screening (AID 1296008). For max response: % is set by controls: 0 for no effect and ±100 for the full control effect. Note: potency is the fitted concentration of half-maximal effect. The conditions noted are these: Five cell lines viability, CellTiter-Glo ATP luminescence, 48-72 h; max response: hits give low values. Summed up: as §3
Another experiment concerns W2. The experiment can be described thus: qHTS profiling for inhibitors of Plasmodium falciparum proliferation (AID 504749). Note: potency is the fitted concentration of half-maximal effect. As to conditions: P. falciparum in erythrocytes, SYBR Green DNA, 72 h; series mostly up to 28.7 µM. Summed up:
as §2

For another experiment, the system named is PAD. The description is as above. As to conditions: P. falciparum in erythrocytes, SYBR Green DNA, 72 h; series mostly up to 28.7 µM. The method, boiled down: as §2

Where “and” joins values, the source holds several entries; their conditions need not be identical. Equal values may be shown once. Results filed as inconclusive are left out. Values without a mark were called inactive. Calls of active or inactive are those of the source. Calls come from the whole dose curve; as a rule, active = well fitted inhibition curve with a large enough effect; inconclusive = small, poorly fitted or top-dose-only effect; inactive = flat fitted curve, though single readings scatter.
Note: nearly all actives have a fitted effect of over 60% in size.

As for `Cc1[nH]c(=O)c(C#N)cc1-c1ccncc1`, the molecule was called inactive in the experiment on CRL-7250 [1].

In the case of `O=C1NC(c2ccccc2)(c2ccccc2)C(=O)N1COP(=O)(O)O`, in the experiment with CRL-7250 [1], the molecule was classed as inactive.

Turning to `COC1=CC(=O)C[C@@H](C)[C@]12Oc1c(Cl)c(OC)cc(OC)c1C2=O`, the result with CRL-7250 [1] was inactive.

On to `C[C@]12C/C(=C/O)C(=O)C[C@@H]1CC[C@@H]1[C@@H]2CC[C@@]2(C)[C@H]1CC[C@]2(C)O`, for which the Potency entry in the experiment on N140, with P93_24, in the experiment with P94_40, in the experiment on PC15, in the experiment on PC26 and with PC49 was “inactive” in each case. In addition, the Potency entry in the experiment with SC27B, in the experiment with TAB109, in the experiment on TAB113 and in the experiment with TAB165 was “inactive” throughout. Moreover, the max response in the experiment on HEK293 was -8.16%; with KB-3-1, -12.7%; with NIH3T3 it was 1.95%. The result in the experiment on HaCat [2] and in the experiment on HACAT [3] was inactive.

As for `CC(C)=CCOc1c2occc2cc2ccc(=O)oc12`, the max response with CRL-7250 [4] is -11.3%; with KB-3-1 it was -18.5%; in the experiment on NIH3T3, -0.907%. For the same molecule, the outcome in the experiment with HaCat [2] and in the experiment on HACAT [3] was inactive.

As for `CN1C[C@H](CNC(=O)OCc2ccccc2)C[C@@H]2c3cccc4c3c(cn4C)C[C@H]21`, the Potency was 12.6 µM (active) with N140; 5.01 µM (active) in the experiment on P93_24; 6.31 µM (active) in the experiment on P94_40; 13.5 µM (active) in the experiment with PC26; 5.62 µM (active) in the experiment with TAB109; 12.6 µM (active) in the experiment with TAB113. Further, the Potency in the experiment with TAB165 was 10 µM (active); in the experiment on W2 it was 4.78 µM (active). Also, in the experiment on PC49, the Potency result was “inactive”. Besides, the max response in the experiment on HaCat [2] is -40.8%; in the experiment on KB-3-1 it was -8.28%.

Take `CC(O)(CS(=O)(=O)c1ccc(F)cc1)C(=O)Nc1ccc(C#N)c(C(F)(F)F)c1` (stereo not drawn): the call with CRL-7250 [4], in the experiment on HaCat [2], in the experiment with NIH3T3, with CRL-7250 [1] and in the experiment on HACAT [3] was inactive. Further, the max response in the experiment with KB-3-1 is 4.8% and -10.6%; with NIH3T3, 2.23%.

For `COC[C@@H](NC(C)=O)C(=O)NCc1ccccc1`, the max response in the experiment with HEK293 was -4.08%; in the experiment with KB-3-1, 8.88%; with NIH3T3, 2.94%. Moreover, the molecule was called inactive in the experiment on HaCat [2] and in the experiment with HACAT [3].

`CCCN1CCC[C@@H]2Cc3[nH]ncc3C[C@H]21`: the Potency entry with PC26 and in the experiment with W2 was “inactive” throughout. The max response with CRL-7250 [4] was 4.64%; in the experiment with HEK293 it was -0.855%; in the experiment with KB-3-1 it was -4.95%. Moreover, the result in the experiment with NIH3T3 was inactive.

For the molecule `c1ccc2c(c1)OCC(C1=NCCN1)O2` (stereo not drawn), the Potency result in the experiment on N140, with P93_24, in the experiment with P94_40, with PAD, with PC15 and in the experiment with PC26 was “inactive” in each case. Further, the Potency entry with SC27B, with TAB109, in the experiment on TAB113 and in the experiment with TAB165 was “inactive” each time. Moreover, the Potency in the experiment on CRL-7250 [4] was 23.7 µM (active); with HEK293 it was 18.8 µM (active); with NIH3T3, 15 µM (active). For the same molecule, in the experiment with KB-3-1, the max response is 29.1%.

Take `C=C1C[C@@H]2[C@H](CC[C@]3(C)C(=O)CC[C@@H]23)[C@@]2(C)C=CC(=O)C=C12`: in the experiment on KB-3-1, the max response is -16.4%.

`C[C@@H]1[C@@H](CC(C[C@H]2O[C@@H]3O[C@]4(C)CC[C@@H]5[C@H](C)CC[C@@H]([C@H]2C)[C@@]35OO4)C[S+](=O)([O-])c2ccc(COC(=O)N(C)C)cc2)O[C@@H]2O[C@]3(C)CC[C@H]4[C@H](C)CC[C@@H]1[C@@]24OO3` (stereo partly drawn): the Potency in the experiment on KB-3-1 is 1.32 µM (active).

On to `CC1=C2C[C@@H]3[C@@H](CC=C4C[C@@H](O)CC[C@@]43C)[C@@H]2CC[C@]12O[C@H]1C[C@H](C)CN[C@H]1[C@H]2C`, for which the max response with CRL-7250 [4] was 4.78%; in the experiment with KB-3-1 it was 6.86%; in the experiment with NIH3T3 it was 0.588%. Moreover, the molecule was classed as inactive in the experiment on HaCat [2] and in the experiment with HACAT [3].

Take `Fc1ccc(C(OCCN2CCN(CCCc3ccccc3)CC2)c2ccc(F)cc2)cc1`: the Potency in the experiment on N140 is 5.01 µM (active); in the experiment on P93_24, 4.47 µM (active); in the experiment on P94_40, 7.94 µM (active); with PAD, 8.91 µM (active); with PC15 it was 11.2 µM (active); with PC26 it was 12 µM (active). The Potency is 8.91 µM (active) in the experiment with PC49; 8.91 µM (active) with SC27B; 7.94 µM (active) with TAB109; 8.91 µM (active) in the experiment on TAB113; 4.47 µM (active) with TAB165; 4.26 µM (active) in the experiment with W2. In addition, the Potency in the experiment with CRL-7250 [4] is 13.2 µM (active); in the experiment on HEK293, 18.7 µM (active) and 21.1 µM (active); in the experiment with KB-3-1, 23.1 µM (active).
